Measurements: PubChem BioAssay AID1851 (National Center for Advancing Translational Sciences (NCATS), 2009)
The whole screen tested about 16,000 compounds, of which about 5,700 (36%) were called active. Inconclusive results (about 24%) are left out. This is one part of the list. Values without a mark were called inactive. Calls follow the shape of the dose curve; as a rule, active = well fitted curve in the direction sought with a large enough effect; inconclusive = small, poorly fitted or top-dose-only effect, or effect the other way; inactive = no such curve, though single readings can be large or run the other way.

The molecules below were run against Cytochrome P450 1A2 (Homo sapiens) (UniProt P05177) (assay: Cytochrome panel assay with activity outcomes). Conditions: recombinant CYP, pro-luciferin dealkylation, luminescence, p450-cyp1a2; series mostly up to 57.1 µM; activity, negative = inhibition: at the top concentration.
% is scaled to controls: 0 for no effect and ±100 for the full control effect.

Cytochrome P450 1A2 (Homo sapiens), sequence (P05177 whole entry, looked up): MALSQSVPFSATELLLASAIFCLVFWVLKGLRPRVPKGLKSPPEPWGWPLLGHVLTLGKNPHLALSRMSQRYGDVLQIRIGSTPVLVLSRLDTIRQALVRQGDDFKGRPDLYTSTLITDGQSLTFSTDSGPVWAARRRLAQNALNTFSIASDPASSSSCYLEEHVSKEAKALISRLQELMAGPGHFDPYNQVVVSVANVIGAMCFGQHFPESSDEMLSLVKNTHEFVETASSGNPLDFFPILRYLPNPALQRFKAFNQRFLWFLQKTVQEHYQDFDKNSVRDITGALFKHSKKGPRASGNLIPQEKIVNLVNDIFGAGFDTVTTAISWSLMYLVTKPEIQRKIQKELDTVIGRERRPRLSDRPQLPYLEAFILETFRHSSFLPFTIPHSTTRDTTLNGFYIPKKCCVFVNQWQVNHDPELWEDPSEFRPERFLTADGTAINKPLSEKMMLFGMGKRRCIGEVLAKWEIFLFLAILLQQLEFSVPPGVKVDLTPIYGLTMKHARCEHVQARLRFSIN

| Compound | activity, negative = inhibition | AC50 |
| --- | --- | --- |
| O=C(O)CCC(=O)Nc1ccc(C(=O)N2CCCCC2)cc1 | -4.13% |  |
| Cn1c(=N)c(S(=O)(=O)c2ccc(F)cc2)cc2c(=O)n3ccccc3nc21 |  | 12.6 µM (active) |
| CC(=O)Nc1ccc(OC[C@@H](O)CNC(C)C)cc1 | 6.78% [at 25.6 µM] |  |
| Cc1ccc(-c2nn(-c3ccccc3)cc2/C=N/NS(=O)(=O)c2ccccc2)cc1 |  | 4.47 µM (active) |
| O=C(NC(C(=O)c1ccccc1)n1cnccc1=O)c1ccccc1 (centres undefined) | 3.62% |  |
| O=C(c1cn(-c2ccccc2)nc1-c1cccs1)N1CCOCC1 |  | 15.8 µM (active) |
| CN(C)c1ccc(/C=C2/C(=O)N(c3ccc([N+](=O)[O-])cc3)N=C2N2CCOCC2)cc1 | -19% |  |
| CN(C)c1ccc(-c2nccc(Nc3ccc(F)cc3)n2)cc1 |  | 0.501 µM (active) |
| N[C@@H](CS(=O)O)C(=O)O | -13.2% |  |
| COc1ccc2cc3cc(C(=O)Nc4ccc5c(c4)OCO5)oc3nc2c1 |  | 0.501 µM (active) |
| O=[N+]([O-])C1=CC=C2C(=NC3(CCCCC3)N2O)C1=NC1CCCCC1 |  | 10 µM (active) |
| COc1cc(-c2nnc(SCC3(c4ccccc4)OCCO3)o2)cc(OC)c1OC |  | 12.6 µM (active) |
| O=C(OC[C@@H](O)CO)c1ccccc1Nc1ccnc2cc(Cl)ccc12 |  | 5.01 µM (active) |
| COC(=O)C1=C(C)[C@@H](O)[C@@H](C)[C@H](c2c(OC)c(OC)c(C)c(OC)c2OC)O1 | -10.1% [at 11.4 µM] |  |
| Cc1sc(NC(=O)C(C)C)c(C(=O)Nc2ccccc2)c1C |  | 1.26 µM (active) |
| COc1ccc2c(c1OC)C(=O)OC2Nc1ncccc1C (centres undefined) | -10.2% |  |
| O=c1c(-c2nc3ccccc3s2)cccn1Cc1ccccc1 |  | 1.78 µM (active) |
| O=c1cnc2cnc(OCc3ccccc3)nc2n1Cc1ccc(F)cc1 |  | 12.6 µM (active) |
| C/C(CCC(=O)OC[C@@H]1O[C@H](C#Cc2ccccc2)C=C[C@@H]1Oc1ccc(C)cc1)=N/O[C@@H](C)c1cc(-c2c(C)cc(C)cc2C)no1 | -4.43% [at 11.4 µM] |  |
| O=C(C1CCN(S(=O)(=O)N2CCOCC2)CC1)N1CCN(c2ccccc2)CC1 | -17.5% |  |
| Cc1nc2cnc(N3CCNCC3)nc2n(Cc2cccs2)c1=O |  | 0.631 µM (active) |
| C#CCCCO/N=C1/C[C@@H](O)[C@@H](O)[C@@H]2[C@@H]3C(=O)N(Cc4ccccc4)C(=O)[C@H]3CC[C@H]12 | 0.662% [at 11.4 µM] |  |
| COCCn1c(=O)c(-c2cccc(F)c2)nc2cncnc21 |  | 2 µM (active) |
| CCOC(=O)c1c(C)oc2c1cc(O)c1ccccc12 |  | 0.0631 µM (active) |
| Cc1nc(SCC(=O)c2cc3ccccc3oc2=O)c(C#N)c(C)c1C(=O)Nc1ccccc1 | -7.52% |  |

| Compound | activity, negative = inhibition | AC50 |
| --- | --- | --- |
| COC(=O)c1c(C)[nH]c(C)c1C(=O)c1ccccc1Cc1ccccc1 |  | 0.251 µM (active) |
| CC(=O)c1cc2c(cc1NC(=O)CCCC(=O)O)OCO2 | -28% |  |
| O=C(N/N=C/c1ccc(Cl)cc1Cl)Nc1ccccc1 |  | 1 µM (active) |
| C=CCn1c(NCc2ccccc2)nc2ccccc21 |  | 10 µM (active) |
| O=C(Nc1ccc2nc(SCc3ccc(Cl)cc3)sc2c1)c1ccccc1C(=O)N1CCOCC1 | -12.7% |  |
| COc1cccc(-c2cc(NCc3ccccc3)ncn2)c1 |  | 2 µM (active) |
| C/C(CCN1CCc2nc(-c3ccccc3)c(-c3ccccc3)cc2C1)=N\OC[C@@H](O)COCc1ccco1 | -6.41% [at 11.4 µM] |  |
| Cn1ncc2c(Cl)ncnc21 | -5.24% [at 11.4 µM] |  |
| CC(C)(C)N(NC(=O)c1ccccc1)C(=O)c1cccc(C(=O)N(NC(=O)c2ccccc2)C(C)(C)C)c1 | 2.94% |  |
| COc1ccc(Nc2nc(N)nc(CSc3n[nH]c(-c4ccccc4)n3)n2)cc1 |  | 15.8 µM (active) |
| O=C(O)c1sc2cc(C(F)(F)F)cnc2c1-c1ccccc1 | -9.27% |  |
| Cc1cccc(CNc2ncnc3ccc(-c4ccc5c(c4)OCO5)cc23)c1 |  | 0.501 µM (active) |
| COc1ccccc1-c1nccc(NCc2ccccc2)n1 |  | 2.51 µM (active) |
| CSc1nc2ccccc2cc1/C=C(\C#N)c1cccc(Cl)c1 |  | 2 µM (active) |
| CN(C)Cc1ccccc1-c1ccc2ncnc(N3CCOCC3)c2c1 |  | 15.8 µM (active) |
| O=S(=O)(c1ccccc1)N1CCC2(CC1)CN(Cc1ccccc1)C2 | -8.56% |  |
| O=C(CCCN1C(=O)c2cccc3cccc(c23)C1=O)N1CCc2ccccc2C1 |  | 6.31 µM (active) |
| COc1ccc(Cc2nnc(NC(=O)c3cccc([N+](=O)[O-])c3C)s2)cc1 | 8.33% |  |
| COc1cccc(-c2cncnc2NCCc2c[nH]c3ccc(OC)cc23)c1 |  | 2 µM (active) |
| Cc1cc(N)c2cc(NC(=O)Nc3ccc4nc(C)cc(N)c4c3)ccc2n1 | -1.54% [at 11.4 µM] |  |
| C=CCn1c(=O)c2c(nc(-c3ccc(S(=O)(=O)O)cc3)n2C)n(C)c1=O | -15% |  |
| CN(C)c1ccc(-c2cc(NCc3cccnc3)ncn2)cc1 |  | 0.398 µM (active) |
| O=C(CCNc1cccc(Cl)c1)c1cccs1 |  | 10 µM (active) |
| CC(C)n1cc(/C=C2/SC(=O)N(CC(=O)Nc3ccc4c(c3)OCO4)C2=O)c2ccccc21 | -16.9% |  |
